hgDAF-12 ag – hgDAF-12 agonism, primary luciferase screen; activation, % at 6.8 µM; HEK293 GAL4-hgDAF12 UAS-luciferase reporter, agonist luminescence; normalized to butyrate control; 370,000 tested, 1.8% active;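 active means activation above a cutoff set at the mean of all screened compounds plus 3 SD, cut at about 10% in these data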
ssDAF-12 act – S. stercoralis DAF-12 activation, primary screen. 370,000 tested, 1% active. AID 652126. HEK293 ssDAF-12/GRIP1 lit1-tk-luc reporter, luminescence; % of 3 µM dafachronic acid response. activation, % at 6.8 µM;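 active means activation above the mean over all tested compounds plus 3 SD, cut at about 0.9% in these data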
DAX1 inh-1 – NR0B1 (DAX1) inhibition | 340,000 tested, 0.99% active | inhibition, % at 6.75 µM | HEK293 Gal4-DAX1 luciferase reporter, luminescence | P51843;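 active means inhibition above the mean over all tested compounds plus 3 SD, cut at about 4.2% in these data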;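 further: inhibition shows as a rise in luminescence from relieved DAX1 repression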
Target sequence (P51843 207-470 limits assumed): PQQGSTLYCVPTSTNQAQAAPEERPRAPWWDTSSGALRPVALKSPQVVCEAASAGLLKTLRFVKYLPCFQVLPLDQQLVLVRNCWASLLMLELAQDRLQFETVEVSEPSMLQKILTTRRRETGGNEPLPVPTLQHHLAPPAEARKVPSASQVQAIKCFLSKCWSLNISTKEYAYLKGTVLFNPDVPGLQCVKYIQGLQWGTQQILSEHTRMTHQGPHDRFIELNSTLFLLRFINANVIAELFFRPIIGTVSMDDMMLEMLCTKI
hcDAF12 agonist – activates DAF-12 receptor from parasite H. contortus. HEK293 hcDAF-12 lit1-tk-luc reporter, luminescence; 0% DMSO, 100% Δ7-dafachronic acid. activation, % at 6.8 µM. 370,000 tested, 1.4% active. AID 652067;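 active means activation above the mean of all tested compounds plus 3 SD, cut at about 5.5% in these data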
DAX1 inh-2 – blocks DAX1 repression of SF-1 activated StAR promoter; HEK293T StAR-luciferase reporter, SF-1/DAX-1 repression relief; inhibition, % at 6.8 µM; 370,000 tested, 1.1% active; AID 652010;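 active means inhibition above the mean over all tested compounds plus 3 SD, cut at about 3.6% in these data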;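 further: higher inhibition means more luminescence from relief of DAX-1 repression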
Of the large screens only hits and unclear results are named; the others gave an inactive call. Most compounds without a hit are left out; they make up all but 4.1% or so of the library.

CCC1(c2ccc(Cl)cc2)NC(=S)N(c2ccc(C)cc2)N1 (stereo not given)	hgDAF-12 ag 11, hcDAF12 agonist 6.2
Cc1ccc(-n2c(SCC(=O)c3ccc(Br)cc3)nnc2-c2ccncc2)cc1	none (no result: DAX1 inh-1)
CCCn1c(CCC(=O)O)nc2cc(S(=O)(=O)N(CC)CC)ccc21	none
O=C(c1cc(Br)cc(Br)c1)N1CCC(Oc2cccnc2)CC1	none (no result: DAX1 inh-1)
COC(=O)C1CN(Cc2ccc(F)cc2)CCS(=O)(=O)N1Cc1ccc(C(F)(F)F)cc1 (stereo not given)	none (no result: DAX1 inh-1)
C[C@@H]1CN([C@H](C)CO)C(=O)c2c(c3ccccc3n2C)-c2ccccc2CO[C@H]1CN(C)C(=O)c1cc(Cl)cc(Cl)c1	DAX1 inh-1 4.3
Cc1cc(C)nc(Nc2nc3ccccc3o2)n1	none
CCN(CC)S(=O)(=O)c1ccc2c(c1)nc(-c1ccccn1)n2C	hcDAF12 agonist 6.2
Cc1ccc(-c2cc(C(=O)NC3=NCCS3)c3ccccc3n2)cc1C	hgDAF-12 ag 11
O=C(CSc1ccccc1)NC1CCCCN(Cc2ccc(Cl)cc2)C1=O (stereo not given)	none (no result: DAX1 inh-1)
CC(=O)CC[C@@H]1CC[C@]2(CCCN(S(C)(=O)=O)C2)O1	none (no result: DAX1 inh-1)
Cc1sc2nc(COC(=O)CNC(=O)c3ccc(F)cc3Cl)[nH]c(=O)c2c1C	none (no result: DAX1 inh-1)
C#CCNC(=O)C[C@H]1C[C@@]2(C(=O)OC)C(=C[C@H](COCc3ccccc3)O[C@@H]2C)N(CCc2ccc(OC)c(OC)c2)C1=O	none (no result: DAX1 inh-1)
O=C(NCc1ccc(Cl)cc1)C(=O)NCC1OCCN1C(=O)c1cccs1 (stereo not given)	hcDAF12 agonist 6.2
O=C(OCc1nnc(-c2ccccc2)o1)C12CC3CC(CC(Br)(C3)C1)C2	DAX1 inh-1 4.8
N#Cc1cccc(CNCC(=O)N2CCC3(CC2)OCCO3)c1	none (no result: DAX1 inh-1)
CC(C)c1ccc(NC(=O)CSc2nnc(-c3ccco3)n2C)cc1	none (no result: DAX1 inh-1)
CC1(C)Cc2c(sc(NC(=O)Nc3ccccc3)c2C(N)=O)CO1	hgDAF-12 ag 11, DAX1 inh-1 5.1
C#CCNC(=O)C[C@H]1C[C@@]2(C(=O)OC)C(=C[C@H](C(C)C)O[C@@H]2C2CC2)N(Cc2ccc3c(c2)OCO3)C1=O	none (no result: DAX1 inh-1)
Cn1nnnc1SCC(=O)Nc1ccccc1N1CCOCC1	none
O=[N+]([O-])c1ccccc1-c1ccc(C(=S)N2CCN(c3ccccc3)CC2)o1	ssDAF-12 act 1.7
O=C(N/N=C/c1cccc(C(F)(F)F)c1)c1ccccc1O	none
CCc1c(C(=O)NNC(=S)Nc2ccc(S(=O)(=O)Nc3ncccn3)cc2)csc1C	DAX1 inh-2 4.0
O=C(N/N=C/c1cccs1)c1cc(-c2ccc3ccccc3c2)n[nH]1	hgDAF-12 ag 11
O=C(CN1CCOCC1)N/N=C/c1cc2ccccc2nc1Cl	none
O=C(Nc1ccc2c(c1)Cc1ccccc1-2)c1ccc(Br)o1	none
O=C(Nc1cccc(NC(=O)c2cccnc2)c1)c1cccnc1	none (no result: hgDAF-12 ag, ssDAF-12 act, hcDAF12 agonist, DAX1 inh-2)
NS(=O)(=O)c1ccc(CNC(=O)/C=C/c2ccccc2[N+](=O)[O-])cc1	DAX1 inh-1 4.4
COc1ccc(-c2nc(SC(C)C(=O)NC3CC3)n[nH]2)cc1 (stereo not given)	DAX1 inh-1 4.5
CCOC(=O)C(Cc1ccnc2ccccc12)=NO	none
Cc1csc(NC(=O)c2ccc[nH]c2=O)n1	hgDAF-12 ag 11
CCOC(=O)C1CCN(C(=O)C(C)(C)NC(=O)Nc2ccc(OC)c(Cl)c2)CC1	none (no result: DAX1 inh-1, DAX1 inh-2)
COCCn1c(C)cc(C(=O)COC(=O)C23CC4CC(CC(O)(C4)C2)C3)c1C	DAX1 inh-2 4.5
O=C1N(Cc2ccccc2)c2ccccc2C12CCCc1oc(CCc3ccccc3)nc12 (stereo not given)	none (no result: DAX1 inh-1)
O=C(NCC(c1ccccc1)c1ccccc1)[C@H](Cc1ccccc1)NC1(C(=O)NC2CCCCC2)CCCCCC1	none (no result: DAX1 inh-1, DAX1 inh-2)
CN(C)CCN(C(=O)c1ccc2ccccc2c1)c1nc2cc3c(cc2s1)OCCO3	DAX1 inh-2 3.7
O=C(Nc1cccc(-c2cn3cccnc3n2)c1)c1ccc2c(c1)OCO2	none
CCOc1ccc(OCc2cccc(C(=O)N3CCCC3)c2)cc1	DAX1 inh-2 4.2
O=C(N/N=C/c1c[nH]c2ccccc12)c1cc(Cl)ccc1O	ssDAF-12 act 1.6
COC(=O)[C@]12C[C@H](CC(=O)N3CCN(C(=O)c4ccco4)CC3)C(=O)N(CCc3ccc(OC)c(OC)c3)C1=C[C@H](COCc1ccccc1)O[C@@H]2C	none (no result: DAX1 inh-1)
Cc1cccc(NC(=S)NCCC(C)C)c1	none
CC1CCCN(CCCNS(=O)(=O)c2cc3c(cc2Br)CCN3C(=O)C2CC2)C1 (stereo not given)	none (no result: DAX1 inh-1)
CC(=O)NC(=S)Nc1sc2c(c1C#N)CCCCC2	hgDAF-12 ag 12
Cc1cc(NC(=S)NC(=O)/C=C/c2ccc(S(=O)(=O)N3CCOCC3)cc2)ccc1Br	ssDAF-12 act 3.9
CC(C)(C)S(=O)(=O)c1cnc2c(-c3ccsc3)cnn2c1N	none
c1ccc2c(c1)CCc1c(-c3ccncc3)n[nH]c1-2	ssDAF-12 act 1.6
O=C(/C=C/C=C/c1ccc2c(c1)OCO2)N1CCCCC1	DAX1 inh-1 5.3
Cc1nc2ccc(Br)cn2c1C(=O)N/N=C\c1ccccc1[N+](=O)[O-]	hgDAF-12 ag 10, hcDAF12 agonist 6.2 (no result: DAX1 inh-1)
N/C(Cc1ccc(Cl)cc1Cl)=N\OC(=O)c1ccccc1F	hcDAF12 agonist 6.0
CC1=N/C(=C\c2ccc(OC(C)C)cc2)C(=O)N1c1ccc(C(=O)O)cc1	ssDAF-12 act 1.9
O=C(NC(=S)Nc1ccc(N2CCCCC2)cc1)c1cccs1	hgDAF-12 ag 12.4
c1ccc(-n2nnc(-c3cccnc3)n2)cc1	hgDAF-12 ag 11
CCCN1CCN(CCCNC(=O)c2cc3c(=O)n(C)c4ccccc4c3n2C)CC1	DAX1 inh-1 8.4
CN1CCN(c2ccc3c(c2)Oc2ccccc2CN(Cc2cn(Cc4ccc(C(F)(F)F)cc4)nn2)S3(=O)=O)CC1	none (no result: DAX1 inh-1)
CCOC(=O)N1CCN(C(=O)CCn2nc(-c3ccccc3)ccc2=O)CC1	DAX1 inh-1 4.8
Cc1ccccc1C(=O)Nc1ccnn1C1CCN(Cc2c(C)n(C)c3ccccc23)CC1	hcDAF12 agonist 6.1
O=C(Nc1ccc(F)cc1)Nc1ccc(Oc2ncnc3cc(Cl)ccc23)nc1	none
O=S(=O)(Nc1cccc2ccccc12)c1cccs1	hcDAF12 agonist 6.1
O=S(=O)(/N=C(/Nc1nc2ccccc2s1)c1ccccc1)c1ccc(F)cc1	hgDAF-12 ag 10.7, ssDAF-12 act 0.9, DAX1 inh-1 6.4, DAX1 inh-2 4.4
Cc1cnc(CN2CCc3c([nH]c4ccccc34)C2CC(C)C)[nH]1 (stereo not given)	none
COCC#Cc1cnc2c(c1)C(=O)N([C@@H](C)CO)C[C@H](C)[C@H](CN(C)C(=O)c1ccc3c(c1)OCO3)O2	none (no result: DAX1 inh-1)
COc1ccc(CN(C)CC#Cc2ccccc2)c(OC)c1	none (no result: DAX1 inh-1)
CCSc1nnc2nc3[nH]c4c(C)cccc4c3nn12	ssDAF-12 act 1.5 (no result: DAX1 inh-1)
Cc1ccc(C(=O)n2ccc3ccc(-c4ccc5ccn(Cc6ccccc6)c5c4)cc32)cc1	hcDAF12 agonist 6.2 (no result: DAX1 inh-1)
CC(C)N1CCc2c(-c3nc4ccccc4s3)csc2C1	none (no result: DAX1 inh-1, DAX1 inh-2)
Cc1ccccc1N1CC(=O)N(c2ccccc2C)CC1=O	none
O=C(Nc1ccc2c(c1)OCO2)c1ccc2sc([C@@H]3O[C@H](CO)[C@@H](O)[C@H]3O)nc2c1	none (no result: DAX1 inh-1)
COc1ccc(CCn2c(-c3ccccc3)nc3c(c(=O)c4ccccc4n3C)c2=O)cc1	hcDAF12 agonist 5.8 (no result: DAX1 inh-1)
CC(SCC(=O)O)c1nc2ccccc2[nH]1 (stereo not given)	ssDAF-12 act 1.0
O=C(CC(=O)c1ccccc1)Nc1ccccc1	DAX1 inh-1 4.5
Cc1sc2nc(CN3CCCC3)nc(N3CCN(S(=O)(=O)c4cccs4)CC3)c2c1C	DAX1 inh-1 4.7
CCC[C@H]1[C@@H](OC(=O)NCc2cccs2)CC[C@@]23CCCN2C(=O)CCC[C@@H]13	none (no result: DAX1 inh-1, DAX1 inh-2)
CCc1cc(C(=O)Cc2nc3ccccc3s2)c(O)cc1OCC(=O)O	ssDAF-12 act 0.9
CC(C)(C)NC(=O)Cn1c(SCC(=O)NC2CC2)nc2ccccc21	DAX1 inh-1 4.7
Cc1cc(SCC(=O)c2ccccc2)n2nc(C)nc2n1	hcDAF12 agonist 6.2
CC(C)C[C@H](NC(=O)c1nccs1)C(=O)N1CCC[C@H]1C(=O)NCc1ccccc1	none (no result: DAX1 inh-1)

Screening results from PubChem BioAssay.
